# Source: the supplement of paper PMC8728848
# The entries come from a sample that favours the strongest signals as a whole.
# Experiments:
# Assay in all cases: glycan array binding signal (z-score within array); higher = stronger binding
# Details in all cases: glycan notation: IUPAC condensed, linker removed
# [1] = molecular target: Fuc(a1-2)Gal(b1-3)GalNAc(b1-3)Gal(b1-4)Glc
# How it was run: (§1)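 From the Consortium for Functional Glycomics database, 3228 arrays were curated, keeping only those whose protein sequence was available. Binding is given as a within-array Z-score averaged across arrays sharing a protein sequence and across linkers. Negative Z-scores can be read as non-binding.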
# [2] = molecular target: Fuc(a1-2)Gal(b1-3)GlcNAc(b1-3)Gal(b1-4)Glc
# How it was run: as §1
# [3] = molecular target: Fuc(a1-2)Gal(b1-3)GlcNAc(b1-3)[Fuc(a1-2)Gal(b1-3)GlcNAc(b1-6)]GalNAc
# How it was run: as §1
# [4] = molecular target: Fuc(a1-2)Gal(b1-3)[Fuc(a1-4)]GlcNAc(b1-2)Man(a1-3)[Fuc(a1-2)Gal(b1-3)[Fuc(a1-4)]GlcNAc(b1-2)Man(a1-6)]Man(b1-4)GlcNAc(b1-4)[Fuc(a1-6)]GlcNAc(b1-4)[Fuc(a1-6)]GlcNAc
# How it was run: as §1
# [5] = molecular target: Fuc(a1-2)Gal(b1-4)GlcNAc(b1-3)Gal(b1-4)GlcNAc
# How it was run: as §1
# [6] = molecular target: Fuc(a1-2)Gal(b1-4)GlcNAc(b1-3)Gal(b1-4)GlcNAc(b1-3)Gal(b1-4)GlcNAc
# How it was run: as §1
# [7] = molecular target: Fuc(a1-2)Gal3S(b1-4)GlcNAc
# How it was run: as §1
# [8] = molecular target: Fuc(a1-2)Gal6S(b1-4)Glc6S
# How it was run: as §1
# [9] = molecular target: Fuc(a1-2)[Gal(a1-3)]Gal(b1-4)GlcNAc
# How it was run: as §1
# [10] = molecular target: Fuc(a1-2)[Gal(a1-3)]Gal(b1-4)GlcNAc(b1-2)Man(a1-3)[Fuc(a1-2)[Gal(a1-3)]Gal(b1-4)GlcNAc(b1-2)Man(a1-6)]Man(b1-4)GlcNAc(b1-4)[Fuc(a1-6)]GlcNAc
# How it was run: as §1
# [11] = molecular target: Fuc(a1-2)[GalNAc(a1-3)]Gal(b1-3)GlcNAc
# How it was run: as §1
# [12] = molecular target: Fuc(a1-2)[GalNAc(a1-3)]Gal(b1-4)GlcNAc
# How it was run: as §1
# [13] = molecular target: Fuc(a1-2)[GalNAc(a1-3)]Gal(b1-4)GlcNAc(b1-2)Man
# How it was run: as §1
# [14] = molecular target: Fuc(a1-2)[GalNAc(a1-3)]Gal(b1-4)[Fuc(a1-3)]GlcNAc(b1-3)GalNAc
# How it was run: as §1
# [15] = molecular target: Fuc(a1-3)GlcNAc
# How it was run: as §1
# [16] = molecular target: Gal(a1-3)Gal(b1-3)GlcNAc(b1-2)Man(a1-3)[Gal(a1-3)Gal(b1-3)GlcNAc(b1-2)Man(a1-6)]Man(b1-4)GlcNAc(b1-4)GlcNAc
# How it was run: as §1
# [17] = molecular target: Gal(a1-4)Gal(b1-4)GlcNAc(b1-3)Gal(b1-4)Glc
# How it was run: as §1
# [18] = molecular target: Gal(b1-3)Gal
# How it was run: as §1
# [19] = molecular target: Gal(b1-3)GalNAc(a1-3)[Fuc(a1-2)]Gal(b1-4)GlcNAc
# How it was run: as §1
# [20] = molecular target: Gal(b1-3)GlcNAc(a1-3)Gal(b1-4)GlcNAc
# How it was run: as §1
# [21] = molecular target: Gal(b1-3)GlcNAc(b1-3)Gal(b1-4)Glc
# How it was run: as §1
# [22] = molecular target: Gal(b1-3)GlcNAc(b1-3)Gal(b1-4)GlcNAc
# How it was run: as §1
# [23] = molecular target: Gal(b1-3)[Fuc(a1-4)]GlcNAc(b1-3)Gal(b1-4)[Fuc(a1-3)]GlcNAc
# How it was run: as §1
# [24] = molecular target: Gal(b1-3)[Neu5Ac(b2-6)]GalNAc
# How it was run: as §1
# [25] = molecular target: Gal(b1-4)GalNAc(a1-3)[Fuc(a1-2)]Gal(b1-4)GlcNAc
# How it was run: as §1
# [26] = molecular target: Gal(b1-4)GlcNAc(b1-2)Man(a1-3)[Gal(b1-4)GlcNAc(b1-2)Man(a1-6)][GlcNAc(b1-4)]Man(b1-4)GlcNAc(b1-4)[Fuc(a1-6)]GlcNAc
# How it was run: as §1
# [27] = molecular target: GalNAc(a1-3)Gal
# How it was run: as §1
# [28] = molecular target: Glc(a1-6)Glc(a1-6)Glc
# How it was run: as §1
# [29] = molecular target: GlcNAc(a1-4)Gal(b1-4)GlcNAc(b1-3)Gal(b1-4)GlcNAc
# How it was run: as §1
# [30] = molecular target: GlcNAc(b1-2)Man(a1-3)[GlcNAc(b1-4)][GlcNAc(b1-2)Man(a1-6)]Man(b1-4)GlcNAc(b1-4)GlcNAc
# How it was run: as §1
# [31] = molecular target: GlcNAc(b1-3)[GlcNAc(b1-6)]GlcNAc(b1-4)GlcNAc
# How it was run: as §1
# [32] = molecular target: GlcNAc(b1-6)Gal(b1-4)GlcNAc
# How it was run: as §1
# [33] = molecular target: Man(b1-4)GlcNAc
# How it was run: as §1
# [34] = molecular target: Neu5Ac(a2-3)Gal(b1-3)[Fuc(a1-4)]GlcNAc
# How it was run: as §1
# [35] = molecular target: Neu5Ac(a2-3)Gal(b1-4)GlcNAc(b1-3)Gal(b1-4)GlcNAc
# How it was run: as §1
# [36] = molecular target: Neu5Ac(a2-3)Gal(b1-4)GlcNAc(b1-3)Gal(b1-4)GlcNAc(b1-3)Gal(b1-4)GlcNAc(b1-2)Man(a1-3)[Neu5Ac(a2-3)Gal(b1-4)GlcNAc(b1-3)Gal(b1-4)GlcNAc(b1-3)Gal(b1-4)GlcNAc(b1-2)Man(a1-6)]GalNAc
# How it was run: as §1
# [37] = molecular target: Neu5Ac(a2-3)Gal(b1-4)[Fuc(a1-3)]GlcNAc(b1-3)Gal(b1-4)GlcNAc
# How it was run: as §1
# [38] = molecular target: Neu5Ac(a2-6)Gal(b1-4)GlcNAc(b1-2)Man(a1-3)[GlcNAc(b1-4)][Neu5Ac(a2-6)Gal(b1-4)GlcNAc(b1-2)Man(a1-6)]Man(b1-4)GlcNAc(b1-4)GlcNAc
# How it was run: as §1
# [39] = molecular target: Neu5Ac(a2-6)Gal(b1-4)GlcNAc(b1-2)Man(a1-6)[Man(a1-3)]Man(b1-4)GlcNAc(b1-4)GlcNAc
# How it was run: as §1
# [40] = molecular target: Neu5Ac(a2-6)Gal(b1-4)GlcNAc(b1-3)Gal(b1-4)GlcNAc(b1-2)Man(a1-3)[Neu5Ac(a2-6)Gal(b1-4)GlcNAc(b1-3)Gal(b1-4)GlcNAc(b1-2)Man(a1-6)]GalNAc
# How it was run: as §1
# [41] = molecular target: Neu5Ac(a2-6)Gal(b1-4)GlcNAc(b1-6)[Gal(b1-3)GlcNAc(b1-3)]Gal(b1-4)Glc
# How it was run: as §1
# [42] = molecular target: Neu5Ac(b2-6)Gal(b1-4)GlcNAc
# How it was run: as §1
# [43] = molecular target: Neu5Gc(a2-3)Gal(b1-4)[Fuc(a1-3)]GlcNAc
# How it was run: as §1
binder,measurement,setting,value
"Gal 2 (Homo sapiens), P05162 (protein) MTGELEVKNMDMKPGSTLKITGSIADGTDGFVINLGQGTDKLNLHFNPRFSESTIVCNSLDGSNWGQEQREDHLCFSPGSEVKFTVTFESDKFKVKLPDGHELTFPNRLGHSHLSYLSVRGGFNMSSFKLKE",glycan array binding signal (z-score),[1],3.12
same,glycan array binding signal (z-score),[2],2.35
same,glycan array binding signal (z-score),[3],-0.048
same,glycan array binding signal (z-score),[4],0.137
same,glycan array binding signal (z-score),[5],2.16
same,glycan array binding signal (z-score),[6],2.4
same,glycan array binding signal (z-score),[7],-0.17
same,glycan array binding signal (z-score),[8],-0.193
same,glycan array binding signal (z-score),[9],2.52
same,glycan array binding signal (z-score),[10],8.45
same,glycan array binding signal (z-score),[11],3.75
same,glycan array binding signal (z-score),[12],5.89
same,glycan array binding signal (z-score),[13],13.5
same,glycan array binding signal (z-score),[14],-0.08
same,glycan array binding signal (z-score),[15],-0.254
same,glycan array binding signal (z-score),[16],-0.222
same,glycan array binding signal (z-score),[17],-0.229
same,glycan array binding signal (z-score),[18],-0.268
same,glycan array binding signal (z-score),[19],9.48
same,glycan array binding signal (z-score),[20],-0.111
same,glycan array binding signal (z-score),[21],0.74
same,glycan array binding signal (z-score),[22],0.837
same,glycan array binding signal (z-score),[23],-0.269
same,glycan array binding signal (z-score),[24],-0.237
same,glycan array binding signal (z-score),[25],5.71
same,glycan array binding signal (z-score),[26],-0.215
same,glycan array binding signal (z-score),[27],-0.281
same,glycan array binding signal (z-score),[28],-0.2
same,glycan array binding signal (z-score),[29],-0.28
same,glycan array binding signal (z-score),[30],-0.084
same,glycan array binding signal (z-score),[31],-0.396
same,glycan array binding signal (z-score),[32],-0.272
same,glycan array binding signal (z-score),[33],-0.273
same,glycan array binding signal (z-score),[34],-0.214
same,glycan array binding signal (z-score),[35],-0.292
same,glycan array binding signal (z-score),[36],0.02
same,glycan array binding signal (z-score),[37],-0.229
same,glycan array binding signal (z-score),[38],-0.169
same,glycan array binding signal (z-score),[39],-0.12
same,glycan array binding signal (z-score),[40],-0.008
same,glycan array binding signal (z-score),[41],-0.21
same,glycan array binding signal (z-score),[42],-0.244
same,glycan array binding signal (z-score),[43],-0.212
